# Rows were chosen to be rich in hits. Some 3.2% of all compounds tested hit in one or more screens of this group.
# RE007 growth inh: less growth of the S. pombe RE007 Vpr strain. S. pombe RE007 Vpr strain, BacTiter-Glo ATP luminescence, 24 h. Potency, µM (series often up to 92.2 µM), actives largely listed as inhibitors. 360,000 compounds, 0.21% hits. AID 651644; active = well fitted falling curve with a large enough effect; inconclusive = small, poorly fitted or top-dose-only effect; inactive = no such curve, though single readings can be large or run the other way; note: nearly all actives have a fitted effect of over 50% in size
#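 Fission yeast RE007 carrying one integrated HIV-1 vpr copy, seeded at OD 0.01 in PMG+AL medium with 23 nL pinned compound. Grown 24 h at 30 degrees; viability read by BacTiter-Glo luminescence after 5 min.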
# AmpC no deterg: blocks E. coli AmpC beta-lactamase in detergent-free assay; P00811; AmpC nitrocefin hydrolysis, absorbance 480 nm, 0.0001% Triton; Potency, µM (series often up to 57.1 µM), usual class: inhibitors; 330,000 compounds, 0.52% hits; AID 485341; note: nearly all actives have a fitted effect of over 20% in size
# Target sequence (P00811 whole entry, looked up): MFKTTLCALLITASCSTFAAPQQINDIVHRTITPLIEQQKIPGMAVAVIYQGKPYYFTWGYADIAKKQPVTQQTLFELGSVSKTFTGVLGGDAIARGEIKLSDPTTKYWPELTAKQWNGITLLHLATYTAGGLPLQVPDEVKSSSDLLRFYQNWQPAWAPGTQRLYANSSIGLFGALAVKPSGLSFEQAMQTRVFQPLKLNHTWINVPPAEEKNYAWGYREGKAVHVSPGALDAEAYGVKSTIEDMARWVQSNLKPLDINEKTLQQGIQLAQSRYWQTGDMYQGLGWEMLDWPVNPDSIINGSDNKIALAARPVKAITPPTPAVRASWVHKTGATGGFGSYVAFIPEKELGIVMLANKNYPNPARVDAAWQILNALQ
#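 20 mM phosphate pH 7.0 + 0.01% (detergent screen) or 0.0001% Triton X-100; 5.3 nM AmpC reagent; cpd preinc 15 min RT; nitrocefin (800 uM stock) to start; A480 q20 s × 4 min; Activity was normalised to no-enzyme and no-compound control wells.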
# Sm TGR inh: S. mansoni TGR enzyme inhibition. Q962Y6. purified TGR, DTNB reduction, TNB absorbance 405 nm. Potency, µM (titrated, usually from 114 µM), usual class: inhibitors. 360,000 compounds, 3% hits. AID 485364; note: nearly all actives have a fitted effect of over 60% in size
#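 Kinetic colorimetric format: TGR-catalysed, NADPH-driven DTNB reduction monitored via TNB absorbance. Enzyme dispensed at 20 nM; compound exposure 15 min at room temperature before reaction start.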
# AMA1-RON2 inh: disrupts binding of P. falciparum AMA1 to RON2 | AlphaScreen AMA1-biotinylated RON2 peptide binding | Potency, µM (titrated, usually from 58.2 µM), most hits filed as inhibitors | 360,000 compounds, 0.2% hits; note: nearly all actives have a fitted effect of over 45% in size
#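 AMA1 (3D7) with his tag at 25 nM final met compounds first, then biotinylated RON2 peptide at 25 nM; detection used donor plus acceptor beads, 10 µg/mL apiece, read by AlphaScreen after 30 min at room temperature.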
# AmpC detergent: AmpC beta-lactamase inhibition with detergent present. P00811. AmpC hydrolysis of nitrocefin, absorbance 480 nm, 0.01% Triton. Potency, µM (series often up to 114 µM), usual class: inhibitors. 370,000 compounds, 0.041% hits; note: nearly all actives have a fitted effect of over 25% in size
#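 AmpC (5.3 nM in the dispensed reagent) in 20 mM phosphate pH 7.0 with 0.01% (detergent screen) or 0.0001% Triton X-100 was preincubated with compounds for 15 min at room temperature. Nitrocefin was then added from an 800 uM solution, and hydrolysis was followed at 480 nm.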
# A number is an active result; – = inactive; ? = inconclusive; · = not tested or not shown; [ ] = another dose, or the depositor's remark. Unless noted, calls come from the whole dose curve; as a rule, active = well fitted curve in the direction sought with a large enough effect; inconclusive = small, poorly fitted or top-dose-only effect, or another doubt; inactive = no such curve, though single readings can be large; an effect the other way counts as inactive or inconclusive.
SMILES,RE007 growth inh,AmpC no deterg,Sm TGR inh,AMA1-RON2 inh,AmpC detergent
CCCn1c(=O)c2sccc2n2c(CCCC(=O)Nc3ccccc3F)nnc12,·,·,–,·,–
CCc1ccc(-n2nc(C)c3c(C)cc(=O)n(Cc4nc(-c5ccccc5)oc4C)c32)cc1,·,·,–,·,–
CN1/C(=C\C(=S)NC(=O)c2ccc([N+](=O)[O-])cc2)C(C)(C)c2ccccc21,–,–,–,–,–
O=C(NCc1cccnc1)c1ccc(-c2cc(Cl)ccc2Cl)o1,–,–,40µM,–,–
CCNc1nc(NCC)nc(N(C)/N=C/c2ccco2)n1,–,–,35µM,–,–
COc1ccccc1-c1noc(-c2ccc(NCc3ccco3)c([N+](=O)[O-])c2)n1,·,·,–,·,–
CCNc1ccc(Br)cc(C(=O)/C=C/c2ccc(Cl)cc2Cl)c1=O,–,–,2.2µM,–,–
Cc1ccc(NC(=O)c2cc(C)n(-c3ccccc3)c2C)cc1,–,–,–,–[11.6 µM],–
Nc1c(C(=O)NCc2ccco2)c2nc3ccccc3nc2n1CCc1ccccc1,–,–,20µM,–,?
CCc1cccc(C)c1NC(=O)c1cc(CN2CCCC2)on1,·,·,–,·,–
CCc1nnc(NC(=O)CSc2nnc3ncccn23)s1,–,0.32µM,–,–,–
CNc1cccc2c1C(=O)c1ccccc1C2=O,–,–,–,3.98µM,–
CN1CCN(c2nc3c(c(=O)n(C)c(=O)n3C)n2CC(N)=O)CC1,–,–,–,–,32µM
CCOC(=O)C(NC(=O)CCl)(Nc1sc(C)c(CC)c1C#N)C(F)(F)F (stereo not given),–,–,16µM,–,–
CCOc1ccc(NC(=O)N(Cc2ccc(CC)cc2)Cc2cn[nH]c2-c2ccc(OC)cc2)cc1,·,·,–,·,–
O=C(O)Cc1ccc(NC(=S)Nc2ccc(Br)cc2Cl)cc1,–,–,22µM,–,–
COC(=O)c1c(N)sc(C(=O)N2CCOCC2)c1C,–,–,–,–,?
CCOC(=O)C1CCCN(C(=O)CCc2nnc(-c3ccc(C(C)=O)s3)o2)C1 (stereo not given),–,–,16µM,–,–
CCC(CC)C(=O)Nc1nnc(SCc2cc(=O)n3cccc(C)c3n2)s1,·,·,–,·,–
N#CC1(C#N)C(c2ccccc2)OC23CCCCCC2C1(C#N)C(=N)O3 (stereo not given),–,–,25.1µM,–,–
Cc1cccc2cc(C3CC(c4ccco4)=NN3S(C)(=O)=O)c(Cl)nc12 (stereo not given),–,–,32µM,–,–
COc1ccc(-c2nc3c(c(SCC(=O)Nc4cc(C)cc(C)c4)n2)Cc2c(CO)cnc(C)c2O3)cc1,·,·,–,·,–
CCOc1ccc(N2CC(=O)N(c3ccc(OCC)cc3)CC2=O)cc1,–,–,–,–,–
OC(COc1ccc2ccccc2c1)CN1CCN(c2ccc(F)cc2)CC1 (stereo not given),–,40µM,–,–,?
Cc1ccc(N=Nc2cc(C)ccc2N)cc1,–,–,–,32µM,–
SMILES,RE007 growth inh,AmpC no deterg,Sm TGR inh,AMA1-RON2 inh,AmpC detergent
Cc1ccc(S(=O)(=O)Cn2nnnc2C(C(C)C)N2CCSCC2)cc1 (stereo not given),–,–,?,–,–
Cc1noc(/C=C/c2ccco2)c1S(=O)(=O)N1CCC(C(=O)NC(C)c2ccccc2)CC1 (stereo not given),–,–,–,–,–
Cc1ccc(NC(=O)CC2Sc3ccccc3NC2=O)c(Br)c1 (stereo not given),·,·,–,·,–
O=C(CSc1ccc(-c2ccco2)nn1)NC1CCCCC1,–,–,8.9µM,–,–
CCOc1ccc(N(CC)C(=O)COc2cc(=O)n(C)c3ccccc23)cc1,–,25.1µM,–,–,?
O=C(O)Cn1cc2c(n1)CCCC2,–,–,–,–,–
Cc1cc(C(=O)CCl)c(C)n1Cc1ccco1,–,–,4µM,–,–
Cc1cc(C)c2c(n1)SCCN2C(=O)Nc1ccc(C(=O)Nc2cc(Cl)ccc2C)cc1,·,·,–,·,–
Cc1nc(SCc2ccc(O)c([N+](=O)[O-])c2)c([N+](=O)[O-])[nH]1,–,–,39.8µM,–,–
O=C(CCNS(=O)(=O)c1ccc2c(c1)CCN2C(=O)C1CC1)N1CCN(c2cccc(Cl)c2)CC1,·,·,–,·,–
O=c1oc2ccc(Cl)cc2cc1-c1cn2c(n1)sc1ccccc12,·,·,–,·,–
COC(=O)\C(C(C)=O)=C(/C=C/C=C/C=C/N(C)C)N(C)C,–,–,35µM,–,–
COc1ccc(OC)c(NC(=O)CN2C(=O)CC(C)Sc3ccccc32)c1 (stereo not given),·,·,–,·,–
O=C(CCS(=O)(=O)c1cc2c3c(c1)CCN3C(=O)CC2)NCc1ccc(F)cc1,·,·,–,·,–
C/C=C\C=C/C(=O)Nc1cccc(C2=NOC3(C2)C[C@@H](C(N)=O)N(C(=O)c2ccc(Cl)cc2)C3)c1 (stereo not given in full),–,–,3.2µM,–,–
Cc1nc(S(=O)(=O)c2ccc(Cl)cc2Cl)nc2c1CCC2,–,–,25µM,–,–
Clc1ccc(CCNC(c2cccc(Cl)c2)c2nnc(-c3ccccc3)o2)cc1 (stereo not given),·,·,–,·,–
N#CCNC1CC(=O)N(c2ccc(F)cc2)C1=O (stereo not given),25µM,–,7.1µM,–,–
COc1ccc(C(C)=O)cc1COC(=O)CCCN1C(=O)c2ccccc2C1=O,–,–,8.9µM,–,?
O=C(Nc1nc(-c2ccco2)c(-c2ccco2)s1)c1c(F)cccc1Cl,–,–,22µM,–,–
COc1ccc(Cn2c(=O)c3cccnc3n(Cc3cccc(F)c3)c2=O)cc1,·,·,–,·,–
O=C(NCc1ccco1)c1ccc2[nH]c(=O)c(=O)[nH]c2c1,–,–,–,–,–
O=C1C=C(Nc2ccccc2C(=O)O)c2ccccc2C1=O,–,–,?,–,–
COc1ccc(NC(=O)c2ncn(-c3ccccc3)n2)cc1Cl,·,·,–,·,–
CCCC(C)C(=O)OCC(=O)Nc1ccc(Br)cc1 (stereo not given),·,–,44.7µM,·,–
SMILES,RE007 growth inh,AmpC no deterg,Sm TGR inh,AMA1-RON2 inh,AmpC detergent
CCOc1ccccc1N1Cc2ccccc2C1,–,–,13µM,–,–
O=C(NCc1cccnc1)Nc1cc(Cl)cc(Cl)c1,–,–,–,–,–
CCn1c2ccccc2c2c3ncc4cccn4c3ccc21,–,–,28µM,–,–
CCc1ccc(NC(=O)c2sc3nc(C)c(Cl)c(C)c3c2NC(=O)c2ccccc2)cc1,·,·,–,·,–
Cc1[nH]c2ccccc2c1C(C#N)(C#N)C1C(=O)c2ccccc2C1=O,–,14µM,45µM,–,–
O=C(CSc1nnc(-c2cnccn2)n1Cc1ccco1)c1ccc2ccccc2c1,–,–,25.1µM,–,?
C#CCOCCOCCOCCNc1nc(N2CCN(C(=O)[C@H](CCCCN)n3cc(C(N)[C@H](C)CC)nn3)CC2)nc(N2CCN(C(=O)[C@H](CCC(=O)O)n3cc(C(N)[C@H](C)CC)nn3)CC2)n1 (stereo not given in full),–,–,16µM,–,–
CCCCN(C)c1ncnc2c1cnn2-c1cccc(Cl)c1,·,·,–,·,–
CCN(CCCNC(=O)c1cc2c(Cl)nc3ccccc3c2s1)Cc1ccccc1,·,·,89.1µM,·,?
CC(NC(=O)Cc1ccccc1)C(=O)O (stereo not given),–,–,50µM,–,–
COc1cccc(-c2cc(C(F)(F)F)nc(-n3nc(C)c(Br)c3C)n2)c1,·,·,–,·,–
Cc1cc(=O)oc(C)c1C(=O)NCCCN1CCN(c2ccccc2F)CC1,–,–,35µM,–,–
